Test results: PubChem BioAssay (NCATS)
Results filed as inconclusive are left out. A call without a number means that no potency is given here. Unmarked numbers belong to inactive results. Active and inactive are the calls of the source. The call rests on the fitted dose curve; in most records, active means well fitted curve in the direction sought with a large enough effect; inconclusive means small, poorly fitted or top-dose-only effect, or another doubt; inactive means no such curve, though single readings can be large; an effect the other way counts as inactive or inconclusive.

Columns and labels:
[1] = Primary qHTS for inhibitors of nuclear receptor binding SET domain protein 2 (NSD2) in an isogenic RCH-ACV NSD2 p.E1099K mutant (9B) (AID 1645876); further: nearly all actives have a fitted effect of over 70% in size; further: potency means the concentration at half of the fitted maximal effect
[2] = Primary qHTS for inhibitors of nuclear receptor binding SET domain protein 2 (NSD2) in an RCH-ACV wild type WT cells (2C) (AID 1645877); further: nearly all actives have a fitted effect of over 70% in size; further: potency means the concentration at half of the fitted maximal effect
[3] = target: Glutathione peroxidase 1 (Homo sapiens) (UniProt P07203); assay: Primary qHTS Assay for Inhibitors of Recombinant Selenoprotein Glutathione Peroxidase 1 (GPX1) (AID 1845191); further: nearly all actives have a fitted effect of over 65% in size
Procedure, shortened: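 GPX1 10 nM, GR 100 nM, GSH 1 mM, NADPH 0.5 mM, CHP 0.5 mM (final). 30-min cpd preincubation, RT. Ex340/Em450 read t=0, t=15 min.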

Sequence of Glutathione peroxidase 1 (Homo sapiens) (P07203 whole entry, looked up): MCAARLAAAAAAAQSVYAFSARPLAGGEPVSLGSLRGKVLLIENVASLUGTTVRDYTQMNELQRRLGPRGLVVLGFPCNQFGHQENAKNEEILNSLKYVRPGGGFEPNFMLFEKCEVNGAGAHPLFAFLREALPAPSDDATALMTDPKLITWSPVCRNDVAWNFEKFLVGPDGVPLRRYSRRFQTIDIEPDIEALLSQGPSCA

| SMILES | Potency [1] | Potency [2] | Potency [3] | activity change, negative = viability loss [1] | activity change, negative = cell killing [2] | outcome [1] |
| --- | --- | --- | --- | --- | --- | --- |
| CCCC(=O)O[C@@H]1[C@@H]2[C@@H](OC(C)=O)[C@]3(C)C(=O)[C@H]4[C@@H](OC(C)=O)C(C)(C)C[C@H]4[C@]3(C)C(=O)[C@@]2(OC(C)=O)C[C@@H]1C | inactive | inactive | inactive | – | – | – |
| CC(=O)O[C@@H]1C[C@H](O)[C@@]23CO[C@H](O)[C@]1(C)C2C[C@@H](O)[C@]1(C)C3C(=O)[C@H](OC(C)=O)[C@@]2(C)[C@H](c3ccoc3)C[C@H]3O[C@]321 (some centres not stated) | 0.0342 µM (active) | 0.0216 µM (active) | inactive | – | – | – |
| CC1=CC(=O)[C@]2(O[C@@H]3O[C@@H](C)[C@H](O)[C@@H](O)[C@H]3OC(=O)/C=C/c3ccccc3)C=CO[C@@H](O[C@@H]3O[C@H](CO)[C@@H](O)[C@H](O)[C@H]3O)[C@H]12 | inactive | inactive | inactive | – | – | – |
| CC(=O)O[C@H]1CC[C@@]2(C)C(CC[C@@H](C)[C@]23Cc2c(O)cc4c(c2O3)CN([C@@H](CCC(=O)O)C(=O)O)C4=O)C1(C)C (some centres not stated) | inactive | inactive | inactive | – | – | – |
| Cc1nc(Nc2n[nH]c3c2CN(C(=O)NC(CN(C)C)c2ccccc2)C3(C)C)c2sccc2n1 (configuration not stated) | 0.0065 µM (active) | 0.0052 µM (active) | inactive | – | – | – |
| C[C@@H]1O[C@@H](O[C@H]2[C@H](O[C@H]3[C@H](O[C@H]4CC[C@@]5(C)C(CC[C@]6(C)C5CC=C5[C@@H]7CC(C)(C)C[C@@H](O)[C@]7(C)CC[C@]56C)[C@@]4(C)CO)O[C@H](C(=O)O)[C@@H](O)[C@@H]3O)OC[C@H](O)[C@@H]2O)[C@H](O)[C@H](O)[C@H]1O (some centres not stated) | – | – | inactive | 2.23% [at 9.23 µM] | -3.15% [at 9.23 µM] | – |
| C=C1CCC[C@]2(C)CC[C@@H](C(=C)C(=O)O)[C@H](O)[C@@H]12 | inactive | inactive | inactive | – | – | – |
| CC1OC(OCC2OC(OC3CCC4(C)C(CCC5(C)C4CC=C4C6CC(C)(C)CCC6(C(=O)OC6OC(CO)C(O)C(O)C6O)CCC45C)C3(C)CO)C(O)C(O)C2O)C(O)C(O)C1O (configuration not stated) | – | – | inactive | 3.81% [at 9.23 µM] | -0.623% [at 9.23 µM] | – |
| C=C(C)C(=O)OC1C(OC(C)=O)/C(C=O)=C\CC/C(CO)=C/C2OC(=O)C(=C)C21 (configuration not stated) | 3.17 µM (active) | 1.42 µM (active) | inactive | – | – | – |
| C=C[C@]1(C)C=C2CCC3C(C)(CCC[C@@]3(C)C(=O)O)C2CC1 (some centres not stated) | inactive | inactive | inactive | – | – | – |
| C=C[C@H]1[C@H](O[C@@H]2O[C@H](CO)[C@@H](O)[C@H](O)[C@H]2O)OC=C(C(=O)OC)[C@H]1C[C@@H]1c2cc(O)c(O)cc2CCN1C(C)=O | inactive | inactive | inactive | – | – | – |
| CC(C)=CCC[C@](C)(O)[C@H]1CC[C@]2(C)[C@@H]1[C@H](O)CC1[C@@]3(C)CC[C@H](O)C(C)(C)C3[C@@H](O[C@@H]3O[C@H](CO)[C@@H](O)[C@H](O)[C@H]3O[C@@H]3OC[C@@H](O)[C@H](O)[C@H]3O)C[C@]12C (some centres not stated) | inactive | inactive | inactive | – | – | – |
| C[C@@H]1O[C@@H](O[C@@H]2[C@@H](O)[C@@H](O[C@]3(CO)O[C@H](CO)[C@@H](O)[C@@H]3OC(=O)/C=C/c3ccc(O)cc3)O[C@H](CO)[C@H]2OC(=O)/C=C/c2ccc(O)cc2)[C@H](O)[C@H](O)[C@H]1O[C@@H]1O[C@@H](C)[C@H](O[C@@H]2OC[C@](O)(CO)[C@H]2O)[C@@H](O)[C@H]1O | – | – | inactive | – | 1.71% [at 9.23 µM] | inactive [at 9.23 µM] |
| O=C(CC1C(=O)Nc2ccccc21)OC[C@H]1O[C@@H](OCCc2ccc(O)cc2)[C@H](O)[C@@H](O)[C@@H]1O (some centres not stated) | inactive | inactive | inactive | – | – | – |
| CC1(C)CCCC2(C)C1C(O)C=C(CO)C2(O)CO (configuration not stated) | inactive | inactive | inactive | – | – | – |
| COc1cc(C(=O)O)ccc1OC1OC(CO)C(O)C(O)C1O (configuration not stated) | inactive | inactive | inactive | – | – | – |
| CCC(O)C(C)C1CCC(C(C)C(=O)O)O1 (configuration not stated) | inactive | inactive | inactive | – | – | – |
| C=C[C@@]12COC(=O)C(=C)C1[C@@H](O)[C@H](C(=C)C(=O)OC)[C@@H](OC(=O)C(=C)CO)C2 (some centres not stated) | 8.93 µM (active) | 7.09 µM (active) | inactive | – | – | – |
| C=C[C@]1(C)C[C@H](O)[C@@H]2[C@H](OC(=O)[C@@H]2C)C1/C(C)=C/O[C@@H]1O[C@H](CO)[C@@H](O)[C@H](O)[C@H]1O (some centres not stated) | inactive | inactive | inactive | – | – | – |
